# aSyn UTR act: Activators via SNCA 5'UTR binding, MLPCN. activity score, % (tested at 7.5 µM), hits read low. 300,000 tested, 7.1% active. alpha-synuclein 5'UTR reporter, activators screen. AID 1814; in the data active = activity score below about -60%
# Starred values were filed as active, the others as inactive. These entries were drawn from the full list.
SMILES,aSyn UTR act
COc1ccc(/C=C/C(=O)c2ccoc2)cc1,-62*
O=C(Cc1noc2ccccc12)Nc1ccccn1,-89*
Cc1ccn2cc(C(=O)Nc3ccccc3N3CCOCC3)nc2c1,-90*
O=C(N/N=C/c1ccccc1[N+](=O)[O-])c1cccs1,-125*
Cc1ccc(C(=O)Nc2ccccc2Cl)cc1,-129*
CN(C)C=Nc1ncc2c([nH]c3ccccc32)c1C#N,-113*
O=C(Nc1ccccc1)c1ccn[nH]1,-191*
C/C(=N\n1nnnc1Nc1ccccc1)c1ccc(N)cc1,-124*
CCOC(=O)c1ccc2c(c1)[nH]c(=S)n2CC,-64*
Cc1ccc(C(=O)Nc2cnc3sc(C)nn3c2=O)cc1,-100*
Cc1ccc(O)c(NC(=O)c2cc(-c3cccs3)on2)c1,-231*
O=C1c2ccccc2C(=O)C1c1ccccn1,-105*
O=C(Nc1ccc(NC(=O)c2cccs2)cc1)c1cccs1,-141*
CCCCCc1ccc(-c2ccc(OC)cc2)nc1,-123*
C/C(=N/NC(=O)c1cc2ccccc2cc1O)c1ccco1,-64*
Cn1c(SCc2cccc(F)c2)nnc1-c1ccccn1,-142*
COc1ccc(N=Nc2c(N)n[nH]c2N)cc1,-85*
CCOC(=O)N1CCC(NC(=O)c2ccc3c(c2)sc2nc(-c4cccc(OC)c4)cn23)CC1,-213*
Cc1ccc(C(=O)Nc2cccnc2Cl)cc1Cl,-156*
CCOc1ccc(-c2cc(CCCC(=O)NCc3ccco3)no2)cc1,73
CSc1cccc(NC(=O)c2cnn3ccccc23)c1,-100*
COc1ccc(NC(=S)Nc2ccccn2)c(OC)c1,-153*
Cc1ccc2c(CNCc3ccccc3)cc(=O)oc2c1,-65*
O=C1C=C(N2CCOCC2)c2ccccc2C1=O,114
S=C(c1ccc(-c2ccc(Cl)cc2Cl)o1)N1CCCC1,-140*
SMILES,aSyn UTR act
C(=N\N=C\c1cccs1)/c1cccs1,-178*
Cc1nn(-c2ccccc2)c2sc(C(=O)N(CC(=O)NC3CCCC3)Cc3ccco3)cc12,-67*
COc1ccc(CC(=O)O/N=C(\N)c2ccc(OC)cc2)cc1,-86*
COC(=O)C1C(=O)c2c([nH]c(C(=O)OC3CCCCC3)c2C)CC1C (stereo not drawn),-178*
CC(=O)Nc1sc(N/N=C\c2cccc(Cl)c2)nc1-c1cccs1,-82*
N/C(=N\O)c1ccc(NC(=O)c2ccc(Br)o2)cc1,-67*
Fc1ccc2nc3[nH]c4ccccc4c3nc2c1,-161*
COc1cc(/C=C/c2nc3ccccc3c(=O)[nH]2)ccc1OC(F)F,-195*
CSC(=CC(=O)c1ccccc1)SC,-77*
Cc1ccc(C2NC(=O)c3ccccc3N2)s1 (stereo not drawn),-168*
CCCc1cc(-c2nc(N)ncc2-c2ccc3c(c2)OCCCO3)c(O)cc1OC,62
Cc1nc(NC(=O)c2ccc(Br)s2)sc1C(=O)N(C)C,-122*
c1ccc(Oc2nc(-c3ccccn3)nc3ccccc23)cc1,-64*
C=C(C)CSc1nncn1/N=C/c1ccc(OC)cc1,-187*
Fc1ccc(-c2csc(/C=C/c3ccc4c(c3)OCO4)n2)cc1,-186*
COCCCC1CCN(C(=O)C2CCC(=O)N(CCc3ccccc3)C2)CC1 (stereo not drawn),-74*
COc1ccccc1-c1cc(C(=O)NC2CCCC2)no1,-98*
Cc1ccc(/C=N/NC(=O)c2c[nH]c3ccccc23)s1,-113*
COc1cc(/C=N/NC(=O)COc2ccc(C)cc2)ccc1OC(=O)c1cccs1,-65*
CCN(CC)S(=O)(=O)c1ccc(-c2cn3cc(Cl)ccc3n2)cc1,-91*
Oc1ccc(/C=N\Nc2nncc(-c3ccccc3)n2)cc1,-174*
CN(C)S(=O)(=O)c1cccc(C(=O)Nc2ccc(Cl)cn2)c1,-116*
COc1ccc2c(c1)CCc1sc(NC(=O)c3ccco3)nc1-2,-114*
Cc1ccc(Nc2nc(N)nc(-c3oc4ccccc4c3C)n2)cc1,91
O=C(COc1ccc(Br)cc1)N1CCc2ccccc21,-100*
SMILES,aSyn UTR act
COc1cccc2c1OC1(C)CC2NC(=O)N1c1cccc(C(=O)Nc2ccc3c(c2)OCCO3)c1 (stereo not drawn),-67*
O=C(/C=C/c1ccc(Br)cc1)c1ccc(NC2=NCCCS2)cc1,-99*
CC(=O)c1cccc(NC(=S)NC(=O)c2ccccc2)c1,-141*
CCOC(=O)c1cnn(-c2ccc(C)cc2)c1N,-100*
Cc1cccc(NC(=O)CSc2nnc(-c3ccccc3C)o2)c1,-94*
O=C(/C=C/c1c(Cl)cccc1Cl)Nc1ccncc1,-293*
O=C(C[n+]1cc(-c2ccc(F)cc2)n2c1CCC2)Nc1nc(-c2ccc(F)cc2)cs1,-63*
CCCCN1C(=O)/C(=C2\SC(N3CCCCC3)=NC2=O)c2ccccc21,-149*
CC(C)C/C=C1\CCc2c([nH]c3ccccc23)C1=O,-229*
C=CCNC(=O)N1CCCC(C(=O)c2cccc(OC(C)C)c2)C1 (stereo not drawn),-89*
Cc1c(C(=O)C(=O)N2c3ccc(F)cc3CCC2C)c2ccccc2n1C (stereo not drawn),62
Cc1nnc(N/N=C/c2ccc(-c3ccccc3F)o2)n1N,-107*
CCc1ccc2c(c1)/C(=N/N(C)C(=S)NC)C(=O)N2,-71*
O=C(Nc1ccc(N2CCCC2=O)cc1)c1cccc(F)c1,-98*
O=C(CCSc1ccccc1)N1CCOCC1,-89*
COC(=O)c1ccc(CSC2=NCCS2)cc1,-83*
Cc1ccccc1C(=O)Nc1nnc(SC(C)C)s1,-97*
CC(C)c1ccc(NC(=O)NN2CCOCC2)cc1,-98*
CC(=O)NCCc1nc2cc(NC(=O)c3ccc(Cl)cc3)ccc2n1C,-98*
COCc1nc2ccccc2n1Cc1ccc(Br)cc1,-80*
O=c1oc2c(CN3CCOCC3)c(O)ccc2c2ccccc12,-72*
O=c1cccc2c1c1cc[nH]c3ccc(=O)n2c31,79
O=[N+]([O-])c1cc(-c2cnc3ccccc3n2)ccc1Oc1ccc(Cl)cc1,-65*
O=C(Nc1ccc(F)cc1)c1csc(Cc2ccccc2)n1,-110*
CC1Cc2ccccc2N1C(=O)/C=C/c1cccc(F)c1 (stereo not drawn),-170*
SMILES,aSyn UTR act
COc1ccc(/C=C2\SC(=O)N(CCCC(=O)Nc3ccc(C(=O)O)cc3)C2=O)cc1OC,73
COCCn1c(SCc2nc3ccccc3s2)nc2ccccc21,-144*
O=C(N/N=C/c1ccc(Br)s1)c1ccc([N+](=O)[O-])cc1,84
Clc1ccc(-c2nnc(-c3ccc(Br)o3)o2)c(Cl)c1,-192*
N=C(N)SCc1ccc(Cl)cc1Cl,-71*
Cc1nn(C)c(C)c1C(C)NC(=O)c1cc(COc2ccc(F)c(F)c2)on1 (stereo not drawn),-68*
O=C(/C=C/c1ccco1)NCCc1ccccc1,-126*
COc1ccc(NC(=O)c2cc3ccccc3cc2OC)cc1,-168*
CC(=O)c1ccc(OCc2cc(C(=O)NC(C)c3cnn(C)c3)no2)cc1 (stereo not drawn),-87*
Cc1cc(/C=C(\C#N)C(=O)NCC2CCCO2)c(C)n1-c1ccc(Cl)cc1 (stereo not drawn),-267*
O=C(Nc1ccc(NC(=O)c2cccs2)cc1)c1ccccc1,-140*
C(=N\Nc1nc2ccccc2s1)/c1cccs1,-212*
COc1ccc2cc(C3OCCO3)c(Cl)nc2c1,-108*
